Compound activity deposited in PubChem BioAssay by National Center for Advancing Translational Sciences (NCATS).
The list is not random: actives were taken first. Their share in the collection is about 19%.
ELG1 DNA repair: blocks ELG1-dependent DNA repair in HEK293T cells | HEK293T ELG1-luciferase reporter, luminescence, 16 h; DNA damage induced by 5-fluorouridine | Potency, µM (top dose mostly 46.1 µM), inactives show top-dose activity change, negative = inhibition, usual class: inhibitors | 2.3% of 330,000 active | AID 504467; also: potency is read from the fitted curve at half-maximal effect; nearly all actives have a fitted effect of over 55% in size
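Reporter activity after DNA damage by 5-fluorouridine is monitored. Compound-treated cells incubate 16 hr at 37 °C, then ONE-Glo is added for 30 min before luminescence reading.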
HT1080 IDH1KD tx: kills HT-1080 cells with IDH1 knockdown | HT-1080 IDH1 knockdown viability, ATP luminescence, 48 h | AID 686971 | 2% of 360,000 active | Potency, µM (highest dose often 46.1 µM), inactives show at the top dose activity, negative = toxicity, hits mostly cytotoxic;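 also: potency is read from the fitted curve at half-maximal effect; 0% = DMSO wells and -100% = cell-free medium wells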
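Cytotoxicity counter-line: IDH1KD HT-1080, 48 h, CellTiter-Glo. Curves classed by r2, magnitude and activity.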
DT40 TDP1 no CPT: qHTS for Inhibitors of human tyrosyl-DNA phosphodiesterase 1 (TDP1): qHTS in cells in absence of CPT | DT40 Tdp1-/- hTDP1 cells, no CPT, ATP luminescence, 48 h | Potency, µM (highest dose often 46.2 µM), for inactives: top-dose activity change, negative = growth inhibition, usual class: inhibitors | 15% of 420,000 active | AID 686978, 2013; also: potency is read from the fitted curve at half-maximal effect; nearly all actives have a fitted effect of over 55% in size
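Readout: luminescence from CellTiter-Glo after 30 min in the dark at RT. Cells: DT40 Tdp1-/- with stable hTDP1, 400/well. Exposure: compounds alone, ≥48 hr, 37 °C.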
HT1080NT lethal: kills 2HG-producing HT-1080-NT fibrosarcoma cells; Potency, µM (top dose mostly 46.1 µM), without a hit: at the highest dose activity, negative = less viability, usual class: cytotoxic; HT-1080-NT fibrosarcoma viability, CellTiter-Glo ATP luminescence, 48 h; AID 686970; 1.6% of 360,000 active;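 also: NT is the 2HG producing partner of a matched IDH1 knockdown line; potency is read from the fitted curve at half-maximal effect; 0% = DMSO-treated cells and -100% = media-only wells without cells; nearly all actives have a fitted effect of over 55% in size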
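HT-1080-NT fibrosarcoma cells (2HG-overproducing), 750 cells/well in RPMI with 5% FBS, dosed after 2 h and incubated 48 h at 37C. CellTiter-Glo luminescence normalized to DMSO and no-cell wells; concentration-response curves fitted and classed.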
DT40 TDP1 CPT: DT40-hTDP1 cell growth loss with CPT; chicken DT40 Tdp1-/-;hTDP1 cells + 20 nM CPT, ATP luminescence, 48 h; Potency, µM (highest dose often 46.2 µM), inactives show top-dose activity change, negative = growth inhibition, usual class: inhibitors; 12% of 420,000 active; AID 686979; also: potency is read from the fitted curve at half-maximal effect; nearly all actives have a fitted effect of over 55% in size
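Cell growth measured by CellTiter-Glo luminescence after a minimum 48 h, 37 C compound exposure with 20 nM CPT in Tdp1-knockout DT40 cells stably expressing hTDP1, seeded 400/well; qHTS titration format.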
IL-1B inflam inh: inflammasome signaling inhibition, IL-1 beta readout. THP-1 LPS/ATP IL-1B secretion, AlphaLISA, 16 h; hits give low values. activity change, % at 57.5 µM. 4.7% of 360,000 active. AID 743279; in the data active = activity change below about -50%; inconclusive = mostly about -30% to -49%
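THP-1 cells pretreated 1 hr with compounds (up to 57.5 uM final), then stimulated with LPS (250 ng/mL final) plus ATP (1.25 mM final); secreted IL-1B measured by AlphaLISA after 16 hr, decreased signal indicating inhibition.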
Numbers without * were called inactive; ? = inconclusive; . = no result shown. Unless noted, calls follow the shape of the dose curve; as a rule, active = well fitted curve in the direction sought with a large enough effect; inconclusive = small, poorly fitted or top-dose-only effect, or another doubt; inactive = no such curve, though single readings can be large; an effect the other way counts as inactive or inconclusive. Unless noted, % is scaled to controls: 0 for no effect and ±100 for the full control effect.

SMILES	ELG1 DNA repair	HT1080 IDH1KD tx	DT40 TDP1 no CPT	HT1080NT lethal	DT40 TDP1 CPT	IL-1B inflam inh
CN(C)c1ccc(/C=C/c2cc3ccccc3c[n+]2C)cc1	.	.	0.1µM*	.	0.089µM*	.
Cc1cc(-c2nnc3n2CCCCC3)c(C)n1-c1ccccc1	?	1%	16µM*	2%	?	?
COC(=O)[C@@]1(Cc2ccc(F)cc2)[C@H]2c3cc(C(=O)N4CCCC4)n(CCc4ccc(OC)c(Br)c4)c3C[C@H]2CN1C(=O)c1ccccc1	.	1%	18µM*	9%	?	-67*
CC(C)Nc1nc(NC2CCCC2)nc(N2CCOCC2)n1	22%	0%	?	-1%	?	-99*
Cc1ccc(CCNC(=O)c2cc3c(=O)oc4ccccc4c3s2)cc1	.	.	2%	.	-2%	.
Clc1ccc(CN2C3=NCCN3c3ccccc32)cc1Cl	?	?	16µM*	?	?	.
COc1cc(OC)c(NC(=O)c2cc3c(s2)-c2ccc(Cl)cc2SC3)cc1Cl	.	.	-14%	.	0%	.
Cc1ccc2ncccc2c1NC(=S)NC(=O)c1ccccc1	-28%	-19%	?	-11%	?	0
Cc1ccc(Nc2nc3ccccc3n3cnnc23)cc1C	?	25%	?	17%	5%	61
O=C(Cc1ccccc1[N+](=O)[O-])OCC(=O)N1CCN(c2ccccc2)CC1	-15%	8%	-23%	-1%	-9%	-1
Cc1ccc(Cn2c(=O)n(Cc3ccccc3)c(=O)c3oc4ccccc4c32)cc1	.	.	5%	.	15%	.
CCCCc1c(-c2ccc(OC)c(OC)c2)ncn1CCc1ccccc1OC	.	12µM*	5.8µM*	15µM*	5.8µM*	-51*
COC(=O)c1cc2oc3ccccc3c2n1CC(=O)Nc1ccc(C)cc1C	.	.	-3%	.	?	.
O=C(Nc1ccc(C(=O)N2CCOCC2)cc1)Nc1cccc2ccccc12	?	2%	0%	10%	-15%	25
COCCN(Cc1ccccc1)C(=O)c1cccc(S(=O)(=O)N2CCN(Cc3ccccc3)CC2)c1	.	-20%	18µM*	-16%	?	-7
CCOc1ccc(C(=O)c2cn(Cc3ccc(OC)cc3)c3cc(OC)c(OC)cc3c2=O)cc1	.	.	18µM*	.	?	.
Cc1ccc(C)c(OCC(O)CN2CCN(CCN3C(=O)c4cccc5cccc(c45)C3=O)CC2)c1 (stereo not given)	18µM*	?	18µM*	16µM*	16µM*	-102*
Cc1ccc2c(c1)cc(CN(CCc1ccccc1)C(=O)N1CCOCC1)c1nnnn12	?	-3%	?	-3%	-21%	1
C[C@H](CO)N1C[C@H](C)[C@@H](CN(C)S(=O)(=O)c2ccc(F)cc2)Oc2c(NC(=O)CCC(F)(F)F)cccc2C1=O	2%	6%	-1%	16%	?	?
O=C(CN1CCC(Cc2ccccc2)CC1)NCCc1ccc(F)cc1	-3%	-20%	-28%	-12%	2%	-69*
CC(=O)NC12CC3CC(C1)CC(C(=O)OCC(=O)NC(=O)c1cccn1C)(C3)C2	?	3%	-5%	16%	-18%	33
CCOC(=O)C(Sc1nnc2c3ccccc3n(CC)c2n1)C(=O)OCC	0%	-19%	?	-20%	-17%	2
O=C(CSc1nc2c(sc3ccccc32)c(=O)n1CCCN1CCCC1)NCc1ccco1	?	?	-10%	?	3%	-70*
